Among all 4,000 compounds or so, about 350 (8.8%) were called active.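 How the source made its calls: active means calcium fluorescence ratio at least three times the spread of buffer wells, meaning a non-specific response in parental cells; inactive means the rest.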 Only a sample is shown.
experiment: calcium response in parental HEK293 cells, primary screen, counter-screen for MrgX1 agonist project, cell-based, Fluo-4 calcium flux, duplicate, agonist mode (AID 624115); settings: parental HEK293, Fluo-4 calcium fluorescence (FDSS), at 10 µM; stronger effect = higher value

Structure (SMILES) | fluorescence ratio F(max-min)/F0
Cc1ccc2c(c1)c1ncnc(N3CCc4ccccc4C3)c1n2C | inactive
CC(C)CNc1ncnc2c1cnn2Cc1ccc(Cl)cc1 | inactive
CCOc1ccc(C(=O)NC2CCN(S(=O)(=O)CC)CC2)cc1 | inactive
CN(c1cccc(NC(=O)Nc2ccc(Cl)cc2)c1)S(C)(=O)=O | inactive
CCOc1ccc(C2=CC(c3ccccc3)n3ncnc3N2)cc1 (stereo not drawn) | inactive
CCN(CC)CC(=O)Nc1nn(-c2ccccc2)nc1C(N)=O | inactive
COC(=O)c1sccc1NS(=O)(=O)c1ccc(F)cc1F | inactive
CCOC(=O)c1[nH]c2ccc(C)cc2c1N=C(C)N(C)C | 46.4 (active)
CCC1CCCCN1CCNC(=O)c1[nH]c(C)c(C(C)=O)c1C (stereo not drawn) | inactive
CCN(c1cccc(C)c1)S(=O)(=O)c1ccc(-c2coc(C)n2)cc1 | inactive
Cc1ccc(OC(=O)c2cc3ccccc3o2)cc1 | inactive
CCN(CC)c1ccc2oc(=O)c(C)nc2c1 | inactive
Cc1onc(-c2ccccc2)c1C(=O)NNC(=S)NC(=O)c1ccc(F)cc1 | 123 (active)
Cc1ccnc(NC(=O)C(C)N2C(=O)c3ccccc3C2=O)c1 (stereo not drawn) | inactive
O=C(Nc1nc2c(F)cc(F)cc2s1)C1COc2ccccc2O1 (stereo not drawn) | inactive
CN1C(CC(=O)Nc2ccc(Br)cc2)c2ccccc2CC1(C)C (stereo not drawn) | inactive
CC(Oc1ccc(F)cc1)C(=O)Nc1ccccc1C(=O)NC1CC1 (stereo not drawn) | inactive
CC1(C(=O)O)CCC(C(=O)Nc2ccc(Cl)c(Cl)c2)C1(C)C (stereo not drawn) | 47.3 (active)
COC(=O)Cn1c(O)c(N=NC(=O)OC)c2ccccc21 | inactive
Cc1c(C(=O)N2CCCc3ccccc32)sc2nc(-c3ccccc3)cn12 | inactive
O=C(COc1ccc(Cl)cc1)NC(=S)Nc1ccccc1N1CCOCC1 | inactive
Cc1nc(C)c(-c2csc(NCCc3ccccc3)n2)s1 | 51.5 (active)
Cc1ccc(CS(=O)(=O)c2ncc(Cl)c(C(=O)Nc3nnc(C)s3)n2)cc1 | inactive

Structure (SMILES) | fluorescence ratio F(max-min)/F0
Clc1ccc(-c2nc3ccccn3c2CN2CCSCC2)cc1 | inactive
O=C(c1ccc(O)cc1)c1ccc(C(=O)O)c(C(=O)O)c1 | inactive
COc1ccc(S(=O)(=O)N2CCOCC2)c(C)c1C | inactive
CCOC(=O)Cc1csc(SCc2cc(=O)oc3cc(O)ccc23)n1 | inactive
Cc1ccc(Cc2cnc(N)s2)o1 | inactive
COc1cc(C)c(C)cc1S(=O)(=O)N1CCCc2ccccc21 | inactive
Cc1nc2ccccc2cc1OCc1ccc(F)cc1 | 45.3 (active)
C(=N\n1cnnc1)/c1cccnc1 | inactive
CCOc1cc(-c2conc2N)cc(OCC)c1OCC | inactive
CCOC1CCCCC1NS(=O)(=O)c1ccc(Cl)cc1 (stereo not drawn) | inactive
Cc1c(C(=O)N2CCN(c3ccc(F)cc3)CC2)oc2c1C(=O)CCC2 | inactive
O=C(Cc1ccccn1)c1ccc(O)cc1O | inactive
COc1ccc(Nc2nc(-c3cccnc3)nc3ccccc23)cn1 | inactive
O=C(COC(=O)C1CCN(S(=O)(=O)c2ccc3c(c2)OCCO3)CC1)Nc1ccccc1OC(F)F | inactive
Cc1nn(C(=O)c2ccoc2C)c(N)c1-c1ccccc1 | inactive
Fc1cccc(Cl)c1COc1ccc(-c2nnco2)cc1 | inactive
COC(=O)c1c(NC(=O)c2c(Cl)cnn2C)sc(C)c1C | inactive
COc1ccc(C(=O)Nc2c(N)nc(SCC(=O)N3CCC(C)CC3)[nH]c2=O)cc1OC | inactive
COc1ccc(C2SCCN2S(=O)(=O)c2ccccc2)cc1OC (stereo not drawn) | inactive
Cc1occc1C(=O)Nc1nnc(-c2ccncc2)s1 | inactive
Cc1ccc(NC2(C#N)C(=O)Nc3ccccc32)cc1 (stereo not drawn) | inactive
O=C(CCN1CCc2ccccc2C(O)(c2ccccc2)C1)c1ccc2c(c1)OCCO2 (stereo not drawn) | inactive
CC(C)CC(=O)N/C(N)=N/c1nc2ccccc2s1 | inactive

Structure (SMILES) | fluorescence ratio F(max-min)/F0
CCCCC(=O)NNC(=S)NC(=O)C(c1ccccc1)c1ccccc1 | inactive
CCOC(=O)C1=C(O)CSC1=Nc1cccc(Cl)c1 | inactive
c1ccc(-c2[nH]ncc2-c2nc3ccccc3[nH]2)cc1 | inactive
COCCNC(=O)Nc1ccc2nc(-c3ccco3)c(-c3ccco3)nc2c1 | 49.8 (active)
Cc1nccn1CCC1CCCCN1C(=O)CCc1nnc(-c2ccsc2)o1 (stereo not drawn) | inactive
O=C1Cc2ccccc2Sc2ccc(Cl)cc21 | inactive
CCC(C)c1ccccc1N1CC(C(=O)N2CCN(S(=O)(=O)c3ccc(F)cc3)CC2)CC1=O (stereo not drawn) | inactive
CC(C)(C)Nc1c(-c2cccs2)nc2ccccn12 | inactive
Cc1ccc2nc(Nc3ccccc3)cc(C)c2c1 | inactive
COC(=O)c1c(NC(=O)CN(c2ccc(C)c(C)c2)S(C)(=O)=O)sc2c1CCCC2 | inactive
CCOC(=O)C1=C(O)/C(=C/c2cc(C)n(-c3ccccc3)c2C)N=C1C | inactive
O=C1CCCc2c1nc(-c1cccc(Cl)c1)n2O | inactive
CCCCOC(=O)CNc1nnc(SCC(=O)OCC)[nH]c1=O | inactive
O=C(O)CSC(NC(=O)c1cccnc1)(C(F)(F)F)C(F)(F)F | inactive
CCOC(=O)CNC(=O)CSc1nc2cccnc2n1CC | inactive
COc1cc(C2/C(=C(\O)c3ccc4c(c3)CC(C)O4)C(=O)C(=O)N2Cc2ccco2)ccc1O (stereo not drawn) | inactive
Cc1[nH][nH]c(=O)c1C(c1ccc(-c2ccc(Cl)cc2)o1)c1c(C)[nH][nH]c1=O | 48.2 (active)
O=C(CSc1ncccn1)NC(=O)NCc1ccccc1 | inactive
COc1ccc(-c2cc(C(F)(F)F)nc(S(C)(=O)=O)n2)cc1OC | inactive
O=C(Nc1cccc(Cl)c1)c1cncn1-c1ccc(F)cc1 | inactive
COc1ccccc1N(CC(=O)N1CCCCC1)S(=O)(=O)c1ccccc1 | 78.4 (active)
CCc1cc(=O)oc2cc(C)cc(OCC(=O)N3CCC[C@@H]3C(=O)O)c12 | inactive
Clc1ccc(C=NC23CN4CN(CN(C4)C2)C3)cc1 | inactive

Structure (SMILES) | fluorescence ratio F(max-min)/F0
O=C(Oc1ccc(C(=S)N2CCOCC2)cc1)c1ccc(F)cc1 | inactive
CCOc1ccccc1C1CC(c2ccc(Cl)cc2)Nc2nc(N)nn21 (stereo not drawn) | inactive
CC(C)(C)n1c(=O)[nH]c2c(c1=O)CCC2 | inactive
COc1ccc(OC)c(Nc2nc3ccccc3n3cnnc23)c1 | inactive
O=C(Nc1ccccc1)c1nnsc1S(=O)(=O)c1ccc(Cl)cc1 | inactive
CCN(CC)c1ccc(C2C3CCCCC3(O)CCN2CC(=O)Nc2ccccc2)cc1 (stereo not drawn) | inactive
O=C(Cn1c(-c2cncs2)nc2ccccc21)NC1CCCC1 | inactive
O=C(c1ccc(OC2CCN(C(=O)c3cccnc3)CC2)cc1)N1CCCCCC1 | inactive
CCc1ccc2nc3sc(C(=O)Nc4nnc(CC)s4)c(N)c3cc2c1 | 47 (active)
Cc1cccc(Cn2cnc3c(N)c(C)c(C)cc32)c1 | inactive
CCC(C)Sc1nc(C)nc2c1c(=O)n(C)c(=O)n2C (stereo not drawn) | inactive
CC(=O)N(C1=C(Cl)C(=O)c2ccccc2C1=O)c1ccc(C(=O)O)cc1 | inactive
CC(=O)Nc1ccc(OC(=O)COc2ccc(Br)cc2)cc1 | inactive
CCOC(=O)N1CCN(C(=O)COCc2cc(-c3ccc4c(c3)OCO4)on2)CC1 | inactive
CCSc1nsc(NC(=O)Nc2cccc(C(C)=O)c2)n1 | inactive
CCCc1cc(=S)n2c([nH]c3ccccc32)c1C#N | 71.7 (active)
O=c1c2cc(Br)ccc2nc(-c2cccc(Cl)c2)n1O | 90.3 (active)
COc1ccc(Cc2nc(-c3ccccn3)no2)cc1OC | inactive
CN(C)CCn1c(=S)[nH]c2ccc(Cl)cc2c1=O | inactive
COc1cc(CCC(=O)Nc2ccncc2Cl)cc(OC)c1OC | inactive
Cc1ccc(S(=O)(=O)N(C)c2nc3ccccc3n3c(C(C)C)nnc23)cc1 | inactive
CN(CC(=O)Nc1ccccc1Cl)C(=O)COc1cccc2c1OC(C)(C)C2 | inactive
CC(=O)N(C)c1ccc(NC(=O)C(F)(F)F)cc1 | inactive

Structure (SMILES) | fluorescence ratio F(max-min)/F0
CCCc1[nH]nc2c1C(c1ccc(Br)s1)C(C#N)=C(N)O2 (stereo not drawn) | inactive
COc1ccc(OC)c(C(=O)c2ccc(Cl)cc2)c1 | inactive
Cc1ccc2cc(/C=N/Nc3ccc(C(=O)O)cc3)c(Cl)nc2c1 | inactive
CC1(C)CC2CC(C)(CN2c2ncnc3ccc(Br)cc23)C1 (stereo not drawn) | inactive
O=S(=O)(c1ccc2ccccc2c1)N1CCN(S(=O)(=O)N2CCOCC2)CC1 | inactive
CC1CCN(S(=O)(=O)c2nnc(NC(=O)COc3ccccc3F)s2)CC1 | inactive
COc1cc(C(F)(F)F)nc2c(Br)c(C(C)(C)C)nn12 | inactive
O=C(CC(O)(C(F)(F)F)C(F)(F)F)Nc1ccc(Cl)c(Cl)c1 | 45.3 (active)
O=C(COC(=O)c1ccc(NS(=O)(=O)c2cccs2)cc1O)Nc1ccc(F)cc1 | inactive
O=C1C(Cc2ccc(O)cc2)NC(=S)N1Cc1ccccc1 (stereo not drawn) | inactive
CCOc1ccc2nc(/N=C/c3nc(-c4ccccc4)oc3O)sc2c1 | 114 (active)
Cc1cccc(-n2c(Cc3cc(=O)[nH]c(=O)[nH]3)nnc2SC(C)C)c1 | inactive
O=c1cc(CSc2ccccn2)nc(N2CCN(c3ccccc3)CC2)[nH]1 | inactive
C=CCNC(=O)c1csc(-c2ccccc2)n1 | inactive
C=CCNC(=O)c1cc(-c2ccccc2O)on1 | inactive
COc1ccccc1Oc1nc(-c2cccnc2)nc2ccccc12 | inactive
COc1ccc(NC(=O)c2cc(-c3ccc(C)o3)nc3ccccc23)cc1 | inactive
O=C(CSc1nncn1-c1cccnc1)N1CCOCC1 | inactive
Cc1cc2oc3ccc(NCCC4CCCN4C)cc3c(=O)c2cc1C (stereo not drawn) | 95.1 (active)
Cc1ccnc(-n2sc3ccccc3c2=O)n1 | inactive
O=C(Nc1ccccc1Cl)N1CCN(c2ccc3nncn3n2)CC1 | inactive
